Each structure is given as a SMILES string. The campaign covered roughly 2,400 compounds. About 180 (7.5%) were called active. The list comes from a sample in which actives are over-represented; it also holds similar structures and randomly drawn compounds. Values without a mark were called inactive.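 The calls were made as follows: active = readout below zero, meaning a drop past 3 SD under the dofetilide-free negative control mean; inactive = the rest.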

In the test the target is Potassium voltage-gated channel subfamily KQT member 2 (Rattus norvegicus) (UniProt O88943). Nature of the test: rat KCNQ2 channel inhibition by compounds alone, confirmation, counter-screen for hERG block protector project, cell-based, CHO, FluxOR thallium flux (AID 1946). To be noted: CHO-KCNQ2 cells, FluxOR thallium flux fluorescence; at 10 µM; active compounds read low; zero marks the 3-SD hit cutoff. In general terms: Counterscreens check selectivity or assay interference.
Chain of Potassium voltage-gated channel subfamily KQT member 2 (Rattus norvegicus) (O88943 whole entry, looked up): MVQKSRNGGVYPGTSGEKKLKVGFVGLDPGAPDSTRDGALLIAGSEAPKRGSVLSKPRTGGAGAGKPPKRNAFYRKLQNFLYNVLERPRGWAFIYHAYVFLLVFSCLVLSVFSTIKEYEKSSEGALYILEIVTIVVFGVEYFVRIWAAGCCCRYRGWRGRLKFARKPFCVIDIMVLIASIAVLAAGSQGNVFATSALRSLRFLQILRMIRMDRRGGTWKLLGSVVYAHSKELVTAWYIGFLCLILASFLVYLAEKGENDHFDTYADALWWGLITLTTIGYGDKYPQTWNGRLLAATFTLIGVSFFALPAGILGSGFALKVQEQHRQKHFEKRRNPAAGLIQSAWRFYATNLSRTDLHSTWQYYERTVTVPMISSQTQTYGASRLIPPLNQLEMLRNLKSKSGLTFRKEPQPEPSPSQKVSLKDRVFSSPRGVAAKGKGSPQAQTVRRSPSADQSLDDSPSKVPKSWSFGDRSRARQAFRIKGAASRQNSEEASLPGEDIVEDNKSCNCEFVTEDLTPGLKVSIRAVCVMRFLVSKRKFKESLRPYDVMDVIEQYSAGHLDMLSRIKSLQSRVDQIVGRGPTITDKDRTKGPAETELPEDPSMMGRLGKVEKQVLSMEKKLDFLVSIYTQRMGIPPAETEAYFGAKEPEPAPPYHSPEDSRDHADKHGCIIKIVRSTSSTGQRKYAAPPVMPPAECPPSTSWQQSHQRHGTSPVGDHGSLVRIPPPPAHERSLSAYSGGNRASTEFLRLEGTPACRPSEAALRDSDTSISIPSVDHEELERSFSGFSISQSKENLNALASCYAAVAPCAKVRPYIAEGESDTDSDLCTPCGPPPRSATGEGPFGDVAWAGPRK
With `Cc1cc([N+](=O)[O-])c(C)cc1-c1ccc(/C=N/NC(=O)Cn2nnnc2N)o1`, the activity change vs negative control was 19.5%.
On to `CN(Cc1ccsc1)C(=O)CCc1nnc(Cc2c[nH]c3ccccc23)o1`, for which the activity change vs negative control was 10.6%.
Regarding `O=C(CSc1nnc(-c2ccncc2)o1)c1cccc([N+](=O)[O-])c1`, the activity change vs negative control is -7.8% (active).
`O=C(NC(=S)N1CCCC(C(F)(F)F)C1)c1ccc(F)cc1` (centres undefined): the activity change vs negative control is 46.1%.
Next, `O=C(O)c1ccc(S(=O)(=O)/N=C2\C=C(Nc3ccccc3F)C(=O)c3ccccc32)cc1`: 31.7%; `COc1ccc(-n2c(SCC#N)nnc2-c2cccnc2)cc1`: -1.2% (active); `CC1(C)CC2CC(C)(CN2C(=S)NC(=O)c2ccccc2Cl)C1` (centres undefined): 37.9%.
Next, `COc1ccc(NC(=O)C(=O)NNC(=O)COc2ccc(Cl)cc2)c(OC)c1`: 38.6%; `CCC1=NN(C(=O)c2ccc(Cl)cc2)C(O)(c2ccc(C)cc2)C1` (centres undefined): 11.1%; `CC(C)C(=O)Nc1cccc(C(=O)Nc2ccccc2C(=O)O)c1`: 13.7%.
Turning to `Cc1ccc(CN2CCN(CC(=O)NC(C)c3ccc4c(c3)OCCO4)C2=O)cc1` (centres undefined), the activity change vs negative control was 38.3%.
For `Nn1c(SCC(=O)Nc2ccc(F)cc2)nnc1C1CCCCC1`, the activity change vs negative control was -0.5% (active).
For `Cc1ccc(C(=O)NC(=S)N(C)C2CCCCC2)cc1Br`, the activity change vs negative control was 17.4%.
Under `CCOc1ccccc1NC(=S)NC(=O)c1ccco1` stands 21.9%; under `Cc1cc(C)c(C(=O)c2ccc(C(=O)N3CCCCC3)cc2)c(C)c1`, 32.9%.
As for `CC(=O)/C=C1/C(=O)Nc2ccccc21`, the activity change vs negative control is -4.4% (active).
`Cc1c(N2C(=O)/C(=C\c3ccccc3O)SC2=S)c(=O)n(-c2ccccc2)n1C`: the activity change vs negative control was 90%.
With `C=CCn1c(=S)[nH]c2cc(-c3ccccc3)sc2c1=O`, the activity change vs negative control is 17.5%.
Under `CCOc1ccccc1C(=O)NC1CC2CCCC(C1)N2Cc1nnnn1Cc1ccco1` (centres undefined) stands -2.8% (active).
In the case of `O=C(NNc1nc2c(F)cccc2s1)c1cc(=O)c2ccccc2o1`, the activity change vs negative control was 4.5%.
With `OC(CNCCc1ccc(C(F)(F)F)cc1)COc1cccc2ccccc12` (centres undefined), the activity change vs negative control is -18.2% (active).
In the case of `NC(=O)c1nsc(C(=O)N(CC(=O)NCc2ccccc2)c2ccc(F)cc2)c1N`, the activity change vs negative control was -0.6% (active).
On to `Cc1cc(C)n(-c2nc3sc4c(c3c(=O)[nH]2)CCCC4)n1`, for which the activity change vs negative control is 28%.
Under `Cc1ccc(C(=O)N2CCN(c3ccccc3)CC2)cc1S(=O)(=O)N1CCCC1` stands 29.7%; under `CC(=O)CSc1ncnc2sc3c(c12)CCC(C)C3` (centres undefined), 111%; under `Cc1cc(SCC(=O)c2cccc([N+](=O)[O-])c2)nc(=O)[nH]1`, 7.5%.
Take `COc1ccc(CCNC(=O)c2ccc3c(c2)OCO3)cc1`: the activity change vs negative control is 5%.
With `O=C(COc1ccc(Cl)cc1Cl)Nc1cccnc1`, the activity change vs negative control is 11%.
As to `Cc1ccc(C)n1-n1c(C)nc2scc(-c3ccccc3)c2c1=O`, the activity change vs negative control is -3.2% (active).
On to `CCn1c(SCC(N)=O)nc2sc3c(c2c1=O)CCCC3`, for which the activity change vs negative control was 60.6%.
Turning to `Cc1ccc(-n2ncc3c2CCCC3NC(=O)c2csnn2)cc1C` (centres undefined), the activity change vs negative control was -1.1% (active).
Next, `CCC1CCc2c(sc(NC(=O)C3CC=CCC3C(=O)O)c2C#N)C1` (centres undefined): 32.7%; `Cc1c(-c2ccccc2)sc2nc[nH]c(=S)c12`: 75%.
As to `Cc1cccc(N2C(=O)C(O)=C(C(=O)c3cccs3)C2c2cccc(Oc3ccccc3)c2)n1` (centres undefined), the activity change vs negative control was 11.3%.
Next, `CC(/C=C1\SC(=S)N(NS(=O)(=O)c2ccccc2)C1=O)=C\c1ccccc1`: 47.5%; `CCOC(=O)CSc1nnc(NC(=O)c2ccc3c(c2)OCO3)s1`: 5.6%; `O=C(NC(=S)NCCC1=CCCCC1)c1ccco1`: 66.4%.
Under `O=C(CNC(=O)c1ccccc1)NCc1ccc(Cl)cc1` stands 10.8%.
Next, `Fc1ccc(N2CCN(c3ccc4c(C(F)(F)F)cc(C(F)(F)F)nc4n3)CC2)cc1`: -5.3% (active).
Take `COc1cccc(C(=O)Nc2cccc(-c3ccc(N4CCOCC4)nn3)c2)c1`: the activity change vs negative control is 5.2%.
Under `S=c1[nH]nc(-c2ccco2)n1/N=C/C(Cl)=C/c1ccccc1` stands 10.3%.
Next, `O=C(/C=C/Nc1ccc(F)c(F)c1)c1cccs1`: -2.9% (active).
Under `O=C(NC(=S)Nc1ccccc1N1CCCC1)c1ccco1` stands 39%; under `N#Cc1ccc(-c2ccc(OCC(=O)Nc3cccnc3)cc2)cc1`, 13.9%.
Take `O=C(CCC(=O)Nc1ccccc1)NNC(=O)c1ccco1`: the activity change vs negative control is 3.9%.
Take `CCOc1cccc(C(=O)Nc2ccc3[nH]ncc3c2)c1`: the activity change vs negative control is 15.6%.
Under `O=C(NN1C(=O)C2C(c3ccccc3)C=CC(c3ccccc3)C2C1=O)c1ccncc1` (centres undefined) stands -13% (active); under `COC(=O)C1=C(C)NC2=C(C(=O)CCC2)C1c1ccc(-c2ccsc2C(=O)OC)o1` (centres undefined), 75.1%.
Under `COc1cccc(OCC(=O)NNC(=O)C(=O)Nc2ccc(OC)cc2OC)c1` stands 43.2%; under `COc1ccc(-n2c(=S)[nH]c3ccccc3c2=S)cc1`, 22.2%; under `O=C(COc1ccccc1)Nc1ccc(F)cc1`, 0.6%.
Under `Cc1ccc(C(=O)NC(=S)N(C)C2CCCCC2)cc1` stands 27.3%; under `CCC(=O)N1CCN(c2nc(CC)nc3sc4c(c23)CCCC4)CC1`, -20.7% (active); under `O=C(O)C1C2CCC(O2)C1C(=O)Nc1ccc(F)c(Cl)c1` (centres undefined), 10.3%.
With `C=CCn1c(N2CCCCCC2)nc2c1c(=O)n(C)c(=O)n2C`, the activity change vs negative control is 15.6%.
Next, `CC1Cc2ccccc2N1C(=S)NC(=O)c1cccc(Br)c1` (centres undefined): 143%; `CC(C)(C)NC(=O)C(=O)NNC(=O)c1cccc(Br)c1`: 40%.
Under `COc1cc(NC(=O)c2ccccc2)c(OC)cc1NC(=O)Cc1ccc(Br)cc1` stands 26.8%; under `Cc1cc([N+](=O)[O-])ccc1-c1ccc(C2Nc3ccccc3C(=O)N2O)o1` (centres undefined), 24.1%; under `CC(=O)Nc1ccccc1C(=O)C(=O)Nc1ccccc1`, -2% (active).
Next, `CC1CCc2c(sc3[nH]c(=S)n(C)c(=O)c23)C1` (centres undefined): 100%; `Cc1cccc(NC(=O)C(=O)NNC(=O)c2ccc(C(C)(C)C)cc2)c1`: 134%.
On to `COc1ccc(-c2oc3ccccc3c(=O)c2OC(C)=O)cc1`, for which the activity change vs negative control is 38.6%.
Under `CC1CCc2sc(-c3n[nH]c(=S)o3)cc2C1` (centres undefined) stands 35.3%.

For the origin of these results see PubChem BioAssay AID1946 (Johns Hopkins Ion Channel Center, 2009).
